# Results taken from the supplement of paper PMC6411743.
# ± gives the standard deviation of the averaged measurements. About 5,400 targets were measured; listed, in parts, are those with the largest changes and a random draw of the rest.
# Compound: Nc1nc2c(ncn2[C@@H]2O[C@H](COP(=O)(O)OP(=O)(O)OP(=O)(O)O)[C@@H](O)[C@H]2O)c(=O)[nH]1 [guanosine triphosphate]
# Assay: NP40-soluble protein abundance relative to vehicle (solubility fold change) (ratio); higher = more soluble protein in presence of GTP
# Procedure: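 Solubility proteome profiling in Jurkat crude lysate. Lysate was treated with Mg-GTP (0.1-10 mM) for 10 min at room temperature and 3 min at 37 °C, then solubilised with 0.8% NP40 and benzonase, followed by ultracentrifugation. Proteins were quantified by TMT10 LC-MS/MS; the value is the NP40-soluble abundance relative to the NP40-processed vehicle, from 3 independent experiments.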
# UniProt Q8IW45, sequence (Q8IW45 whole entry): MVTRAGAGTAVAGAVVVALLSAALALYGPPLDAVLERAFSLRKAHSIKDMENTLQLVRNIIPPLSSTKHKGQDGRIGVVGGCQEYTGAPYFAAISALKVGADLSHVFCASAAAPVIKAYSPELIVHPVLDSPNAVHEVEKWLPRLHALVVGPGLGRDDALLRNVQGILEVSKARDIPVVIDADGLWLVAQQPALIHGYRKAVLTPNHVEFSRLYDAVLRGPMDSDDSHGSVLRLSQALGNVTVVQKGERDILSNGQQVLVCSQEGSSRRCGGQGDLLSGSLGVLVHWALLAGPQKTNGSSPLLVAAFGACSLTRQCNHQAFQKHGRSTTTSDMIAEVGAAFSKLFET
# UniProt P55884, sequence (P55884 whole entry): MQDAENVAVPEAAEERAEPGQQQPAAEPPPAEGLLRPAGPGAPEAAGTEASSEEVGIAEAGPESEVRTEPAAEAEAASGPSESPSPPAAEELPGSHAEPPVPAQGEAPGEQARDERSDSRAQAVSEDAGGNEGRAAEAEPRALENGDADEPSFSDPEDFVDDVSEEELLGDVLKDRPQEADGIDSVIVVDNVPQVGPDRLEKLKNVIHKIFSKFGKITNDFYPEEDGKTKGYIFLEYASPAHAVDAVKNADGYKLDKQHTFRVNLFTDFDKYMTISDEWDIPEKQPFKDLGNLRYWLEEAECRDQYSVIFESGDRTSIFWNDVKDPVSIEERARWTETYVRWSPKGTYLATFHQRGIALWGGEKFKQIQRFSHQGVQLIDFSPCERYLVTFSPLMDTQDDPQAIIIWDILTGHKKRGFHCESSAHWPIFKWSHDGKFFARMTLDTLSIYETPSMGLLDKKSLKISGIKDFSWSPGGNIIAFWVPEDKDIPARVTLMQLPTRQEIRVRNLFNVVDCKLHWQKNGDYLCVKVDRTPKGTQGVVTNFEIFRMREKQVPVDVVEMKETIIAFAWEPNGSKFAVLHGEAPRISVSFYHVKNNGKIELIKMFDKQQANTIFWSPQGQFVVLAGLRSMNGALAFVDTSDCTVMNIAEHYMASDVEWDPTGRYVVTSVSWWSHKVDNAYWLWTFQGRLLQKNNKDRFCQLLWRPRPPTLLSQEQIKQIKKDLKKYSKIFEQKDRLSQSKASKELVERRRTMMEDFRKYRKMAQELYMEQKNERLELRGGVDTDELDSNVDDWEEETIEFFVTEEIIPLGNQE
# UniProt Q92696, sequence (Q92696 whole entry): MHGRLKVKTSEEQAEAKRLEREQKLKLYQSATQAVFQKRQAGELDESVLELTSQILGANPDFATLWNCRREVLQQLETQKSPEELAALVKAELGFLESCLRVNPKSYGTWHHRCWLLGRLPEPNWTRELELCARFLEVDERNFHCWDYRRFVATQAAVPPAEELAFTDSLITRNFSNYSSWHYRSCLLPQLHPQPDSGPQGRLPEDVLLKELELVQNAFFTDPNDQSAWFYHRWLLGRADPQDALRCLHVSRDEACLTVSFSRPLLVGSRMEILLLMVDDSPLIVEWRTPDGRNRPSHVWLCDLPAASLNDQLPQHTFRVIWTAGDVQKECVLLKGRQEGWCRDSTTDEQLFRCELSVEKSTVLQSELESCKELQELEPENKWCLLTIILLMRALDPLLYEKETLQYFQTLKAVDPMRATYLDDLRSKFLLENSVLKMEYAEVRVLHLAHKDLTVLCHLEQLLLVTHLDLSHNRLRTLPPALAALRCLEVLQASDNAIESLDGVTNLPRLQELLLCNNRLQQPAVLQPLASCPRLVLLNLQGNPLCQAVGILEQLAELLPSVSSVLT
# UniProt Q02880, sequence (Q02880 whole entry): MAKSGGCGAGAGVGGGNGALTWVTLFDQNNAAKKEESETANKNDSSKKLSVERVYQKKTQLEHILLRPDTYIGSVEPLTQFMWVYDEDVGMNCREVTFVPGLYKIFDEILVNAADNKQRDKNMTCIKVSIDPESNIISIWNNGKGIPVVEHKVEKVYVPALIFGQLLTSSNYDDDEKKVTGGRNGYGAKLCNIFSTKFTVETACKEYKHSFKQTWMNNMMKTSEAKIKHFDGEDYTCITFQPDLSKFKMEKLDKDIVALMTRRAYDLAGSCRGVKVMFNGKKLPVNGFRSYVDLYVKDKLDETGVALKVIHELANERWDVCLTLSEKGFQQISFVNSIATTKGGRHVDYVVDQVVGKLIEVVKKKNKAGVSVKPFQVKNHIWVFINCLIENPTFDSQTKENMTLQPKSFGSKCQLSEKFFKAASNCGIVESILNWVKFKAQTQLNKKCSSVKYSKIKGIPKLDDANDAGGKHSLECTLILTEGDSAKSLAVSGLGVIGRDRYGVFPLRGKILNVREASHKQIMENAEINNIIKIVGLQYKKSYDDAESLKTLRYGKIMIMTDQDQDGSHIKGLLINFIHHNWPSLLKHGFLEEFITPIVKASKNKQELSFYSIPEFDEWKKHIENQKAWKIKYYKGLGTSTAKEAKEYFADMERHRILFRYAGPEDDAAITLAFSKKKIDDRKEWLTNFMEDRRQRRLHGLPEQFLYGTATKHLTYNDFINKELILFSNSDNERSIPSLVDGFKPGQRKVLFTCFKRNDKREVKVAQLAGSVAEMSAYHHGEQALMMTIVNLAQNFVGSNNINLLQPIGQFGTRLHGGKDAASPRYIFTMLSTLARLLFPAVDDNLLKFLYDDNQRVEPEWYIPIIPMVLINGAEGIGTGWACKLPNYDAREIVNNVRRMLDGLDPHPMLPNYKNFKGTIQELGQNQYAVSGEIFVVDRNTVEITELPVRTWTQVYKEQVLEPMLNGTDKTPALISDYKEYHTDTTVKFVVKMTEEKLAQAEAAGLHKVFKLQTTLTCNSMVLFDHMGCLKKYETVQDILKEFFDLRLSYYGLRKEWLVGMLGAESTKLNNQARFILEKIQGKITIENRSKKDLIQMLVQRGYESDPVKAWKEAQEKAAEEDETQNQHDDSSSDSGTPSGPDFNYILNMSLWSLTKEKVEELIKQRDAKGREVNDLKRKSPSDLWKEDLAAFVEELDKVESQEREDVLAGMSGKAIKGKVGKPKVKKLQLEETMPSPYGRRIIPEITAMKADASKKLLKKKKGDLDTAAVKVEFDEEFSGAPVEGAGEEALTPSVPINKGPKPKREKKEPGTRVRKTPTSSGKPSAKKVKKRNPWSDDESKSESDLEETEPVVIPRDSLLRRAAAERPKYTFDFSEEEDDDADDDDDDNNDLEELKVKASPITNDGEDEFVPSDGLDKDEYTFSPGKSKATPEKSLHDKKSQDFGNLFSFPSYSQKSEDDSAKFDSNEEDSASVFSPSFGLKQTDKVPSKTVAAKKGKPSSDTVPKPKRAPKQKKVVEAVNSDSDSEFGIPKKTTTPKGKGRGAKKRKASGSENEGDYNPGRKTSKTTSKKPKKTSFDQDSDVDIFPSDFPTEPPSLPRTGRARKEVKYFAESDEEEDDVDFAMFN
# UniProt Q86U90, sequence (Q86U90 whole entry): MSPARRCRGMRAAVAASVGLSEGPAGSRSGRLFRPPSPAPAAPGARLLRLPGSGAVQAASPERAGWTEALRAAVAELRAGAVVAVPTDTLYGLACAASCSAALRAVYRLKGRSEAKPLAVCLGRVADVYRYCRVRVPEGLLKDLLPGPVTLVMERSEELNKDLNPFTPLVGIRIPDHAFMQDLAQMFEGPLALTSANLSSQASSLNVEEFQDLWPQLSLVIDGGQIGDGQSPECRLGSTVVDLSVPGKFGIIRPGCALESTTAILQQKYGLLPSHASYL
Target,NP40-soluble protein abundance (concentration: 0.1mM),NP40-soluble protein abundance (concentration: 0.5mM),NP40-soluble protein abundance (concentration: 1mM),NP40-soluble protein abundance (concentration: 2mM),NP40-soluble protein abundance (concentration: 4mM),NP40-soluble protein abundance (concentration: 6mM),NP40-soluble protein abundance (concentration: 8mM),NP40-soluble protein abundance (concentration: 10mM)
UniProt Q02880|Q02880-2,1.08 ± 0.06,1.09 ± 0.065,1.21 ± 0.06,1.37 ± 0.11,1.68 ± 0.17,1.85 ± 0.27,1.99 ± 0.26,2.08 ± 0.34
RABGGTA (UniProt Q92696),1.04 ± 0.026,1.04 ± 0.075,0.896 ± 0.022,0.916 ± 0.068,0.91 ± 0.037,0.889 ± 0.032,0.847 ± 0.037,0.849 ± 0.07
UniProt Q8IW45|Q8IW45-2,1.01 ± 0.071,0.978 ± 0.074,0.985 ± 0.038,0.945 ± 0.021,0.969 ± 0.013,0.915 ± 0.045,0.954 ± 0.077,0.91 ± 0.035
YRDC (UniProt Q86U90),0.989 ± 0.041,0.952 ± 0.022,0.949 ± 0.027,0.943 ± 0.015,0.946 ± 0.041,0.899 ± 0.026,0.871 ± 0.07,0.916 ± 0.055
UniProt P55884|P55884-2,1.02 ± 0.042,1.07 ± 0.056,1.03 ± 0.068,1.14 ± 0.18,1.29 ± 0.26,1.46 ± 0.33,1.55 ± 0.34,1.75 ± 0.36
